{"source": "the supplement of paper PMC11624193", "about": "“Coupling cellular drug-target engagement to downstream pharmacology with CeTEAM” (Nature Communications, 2024)", "note": "Where a name gives a salt, the structure may show the parent alone. Unmarked numbers belong to inactive results.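 The calls were made as follows: active = log2 fold change beyond 2 SD from the library mean after excluding viability outliers; inactive = within 2 SD.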"}
{"biological_target": "PARP1 L713F-nLuc biosensor (HCT116) (UniProt P09874)", "sequence (P09874 whole entry L713F, looked up)": "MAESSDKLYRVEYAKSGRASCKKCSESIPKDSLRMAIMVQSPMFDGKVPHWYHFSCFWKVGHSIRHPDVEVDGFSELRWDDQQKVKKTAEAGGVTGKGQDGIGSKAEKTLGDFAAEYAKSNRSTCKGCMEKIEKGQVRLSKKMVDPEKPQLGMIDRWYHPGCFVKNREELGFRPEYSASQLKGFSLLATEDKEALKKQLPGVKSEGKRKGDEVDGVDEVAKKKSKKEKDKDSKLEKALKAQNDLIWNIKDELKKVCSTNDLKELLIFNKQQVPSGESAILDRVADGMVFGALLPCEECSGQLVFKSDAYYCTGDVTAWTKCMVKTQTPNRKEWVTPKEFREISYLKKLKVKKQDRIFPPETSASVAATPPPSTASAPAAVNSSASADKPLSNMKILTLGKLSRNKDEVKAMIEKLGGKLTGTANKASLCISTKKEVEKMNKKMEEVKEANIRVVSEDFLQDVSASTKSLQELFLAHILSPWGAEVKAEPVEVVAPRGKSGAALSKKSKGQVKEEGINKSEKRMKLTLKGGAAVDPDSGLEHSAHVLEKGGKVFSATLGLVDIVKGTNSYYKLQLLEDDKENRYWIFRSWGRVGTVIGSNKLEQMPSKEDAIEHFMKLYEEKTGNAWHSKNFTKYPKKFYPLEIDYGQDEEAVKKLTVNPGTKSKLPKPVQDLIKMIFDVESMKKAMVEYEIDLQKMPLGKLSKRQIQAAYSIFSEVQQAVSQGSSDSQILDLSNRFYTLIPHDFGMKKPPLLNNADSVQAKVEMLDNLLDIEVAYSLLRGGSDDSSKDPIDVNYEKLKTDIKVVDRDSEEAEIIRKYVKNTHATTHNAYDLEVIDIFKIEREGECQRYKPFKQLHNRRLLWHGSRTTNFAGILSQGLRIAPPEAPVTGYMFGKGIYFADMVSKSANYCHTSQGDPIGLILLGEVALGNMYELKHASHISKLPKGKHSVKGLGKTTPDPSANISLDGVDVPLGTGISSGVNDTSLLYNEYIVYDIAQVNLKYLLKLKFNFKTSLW", "test": "PARP1 L713F-nLuc/akaLuc ratio relative to DMSO control (biosensor stabilization) (fold change); higher = more PARP1 biosensor stabilization (target engagement / stabilizer), active = hit call of the paper", "details": "stock concentration (mM; final µM = stock mM x 1): 10; 24 h"}
{"smiles": "NC(=O)c1nc(-c2c(F)cccc2Cl)oc1Nc1ccc(C(=O)N2CCOCC2)cc1", "PARP1 L713F-nLuc/akaLuc ratio": 0.914}
{"smiles": "O=c1sn(-c2cccc3ccccc23)c(=O)n1Cc1ccccc1", "note": "[Tideglusib]", "PARP1 L713F-nLuc/akaLuc ratio": 1.22}
{"smiles": "CC(C)NC[C@@H](C(=O)N1CCN(c2ncnc3c2[C@H](C)C[C@H]3O)CC1)c1ccc(Cl)cc1", "note": "[Ipatasertib (GDC-0068)]", "PARP1 L713F-nLuc/akaLuc ratio": 0.669}
{"smiles": "NC1(c2ccc(-c3nc4ccn5c(=O)[nH]nc5c4cc3-c3ccccc3)cc2)CCC1", "PARP1 L713F-nLuc/akaLuc ratio": 0.79}
{"smiles": "COC(=O)c1cccc(NC(=O)NC2CCN(c3ccnc(Nc4ccc(F)cc4)n3)C2)c1", "note": "(centres undefined)", "PARP1 L713F-nLuc/akaLuc ratio": 1.07}
{"smiles": "O=C(O)C(Cc1c[nH]c2ccccc12)N1C(=O)c2ccccc2C1=O", "note": "(centres undefined)", "PARP1 L713F-nLuc/akaLuc ratio": 1.39}
{"smiles": "CC[C@H](C)C(=O)O[C@H]1C[C@@H](C)C=C2C=C[C@H](C)[C@H](CC[C@@H]3C[C@@H](O)CC(=O)O3)[C@H]21", "note": "[Lovastatin]", "PARP1 L713F-nLuc/akaLuc ratio": 0.643}
{"smiles": "Cc1[nH]n(-c2ccccc2)c(=O)c1N=Nc1ccc(N2CCOCC2)cc1", "PARP1 L713F-nLuc/akaLuc ratio": 1.04}
{"smiles": "COc1ccc(S(=O)(=O)Nc2cc(-c3csc(C#N)c3)ccc2C)cc1", "PARP1 L713F-nLuc/akaLuc ratio": 1.24}
{"smiles": "CC(CC(=O)C[C@@H](C)[C@H]1CC(=O)[C@@]2(C)C3=C(C(=O)C[C@]12C)[C@@]1(C)CCC(=O)C(C)(C)[C@@H]1C[C@@H]3O)C(=O)O", "note": "(some centres undefined) [Ganoderic acid D]", "PARP1 L713F-nLuc/akaLuc ratio": 0.929}
{"smiles": "COc1cccc(-n2c(=O)[nH]c3cc(Cl)n(-c4ccc(-c5cccc(OC)c5O)cc4)c3c2=O)c1", "PARP1 L713F-nLuc/akaLuc ratio": 0.814}
{"smiles": "CCN(CC)Cc1cc(Nc2ccnc3cc(Cl)ccc23)ccc1O", "note": "[Amodiaquine (dihydrochloride)]", "PARP1 L713F-nLuc/akaLuc ratio": 1.11}
{"smiles": "CC(C)[C@@](C)(O)[C@@H]1CN(c2nc(-c3[nH]nc4ncccc34)c(F)cc2Cl)CCN1", "PARP1 L713F-nLuc/akaLuc ratio": 0.823}
{"smiles": "CCS(=O)(=O)N1CCN(c2ccc(Nc3ncc(C(N)=O)c(NC4CC4)n3)cc2)CC1", "note": "[Cerdulatinib (hydrochloride)]", "PARP1 L713F-nLuc/akaLuc ratio": 1.06}
{"smiles": "Nc1nc(OCc2cc(Br)cs2)c2[nH]cnc2n1", "note": "[Lomeguatrib]", "PARP1 L713F-nLuc/akaLuc ratio": 1.01}
{"smiles": "O=C(O)c1ccc2c(c1)nc(Nc1cccc(Cl)c1)c1ccncc12", "note": "[Silmitasertib (CX-4945)]", "PARP1 L713F-nLuc/akaLuc ratio": 0.822}
{"smiles": "Cn1cc(C(N)=O)ccc1=O", "note": "[Nudifloramide]", "PARP1 L713F-nLuc/akaLuc ratio": 0.909}
{"smiles": "O=C(O)[C@]1(Cc2cccc(Nc3nccs3)n2)CC[C@@H](Oc2cccc(Cl)c2F)CC1", "PARP1 L713F-nLuc/akaLuc ratio": 1.05}
{"smiles": "COc1cc2ncnc(Nc3cccc(Cl)c3F)c2cc1OC(=O)N1CCN(C)C[C@H]1C", "PARP1 L713F-nLuc/akaLuc ratio": 1.31}
{"smiles": "CO[C@H]1C[C@@H]2CC[C@@H](C)[C@@](O)(O2)C(=O)C(=O)N2CCCC[C@H]2C(=O)O[C@H]([C@H](C)C[C@@H]2CC[C@@H](O)[C@H](OC)C2)CC(=O)[C@H](C)/C=C(\\C)[C@@H](O)[C@@H](OC)C(=O)[C@H](C)C[C@H](C)/C=C/C=C/C=C/1C", "note": "[Rapamycin (Sirolimus)]", "PARP1 L713F-nLuc/akaLuc ratio": 0.6}
{"smiles": "CC(C)(C)C[C@@H]1N[C@@H](C(=O)N[C@H]2CC[C@H](O)CC2)[C@H](c2cccc(Cl)c2F)[C@]12C(=O)Nc1cc(Cl)ccc12", "PARP1 L713F-nLuc/akaLuc ratio": "0.287 (active)"}
{"smiles": "CCN(CCO)CCCOc1ccc2c(Nc3cc(CC(=O)Nc4cccc(F)c4)[nH]n3)ncnc2c1", "note": "[Barasertib-HQPA]", "PARP1 L713F-nLuc/akaLuc ratio": 0.878}
{"smiles": "N=C(NC(=N)N1CCCC1)Nc1ccc(OC(F)(F)F)cc1", "PARP1 L713F-nLuc/akaLuc ratio": 1.01}
{"smiles": "CC(=O)N[C@@H](CCCCN)C(=O)Nc1ccc2c(C)cc(=O)oc2c1", "PARP1 L713F-nLuc/akaLuc ratio": 0.736}
{"smiles": "COc1cc2c(NC3CCN(C)CC3)nc(N3CCCN(C)CC3)nc2cc1OCCCN(C)C", "PARP1 L713F-nLuc/akaLuc ratio": 0.782}
{"smiles": "O=C(NCCCNC(=O)Nc1cccc(C2=NCCN2)c1)Nc1cccc(C2=NCCN2)c1", "note": "[p32 Inhibitor M36]", "PARP1 L713F-nLuc/akaLuc ratio": 1.09}
{"smiles": "CC[C@H](C)n1cc(C)c2c(C(=O)NCc3c(C)cc(C)[nH]c3=O)cc(-c3ccc(N4CCNCC4)nc3)cc21", "PARP1 L713F-nLuc/akaLuc ratio": 1.03}
{"smiles": "O=C(c1cccc(Cl)c1F)N1CCN(Cc2cccc(Nc3nccs3)n2)CC1", "PARP1 L713F-nLuc/akaLuc ratio": 1.61}
{"smiles": "NC(=O)c1cccc2cn(-c3ccc([C@@H]4CCCNC4)cc3)nc12", "note": "[Niraparib (hydrochloride)]", "PARP1 L713F-nLuc/akaLuc ratio": "4.39 (active)"}
{"smiles": "O=C1CCc2ccccc2O1", "note": "[Dihydrocoumarin]", "PARP1 L713F-nLuc/akaLuc ratio": 0.769}
{"smiles": "COc1ccc(COc2cc3oc(=O)c4cc(C(C)O)ccc4c3cc2OC)cc1", "note": "(centres undefined) [Palomid 529 (P529)]", "PARP1 L713F-nLuc/akaLuc ratio": 0.578}
{"smiles": "CNS(=O)(=O)C[C@H]1CC[C@H](N(C)c2[nH]cnc3nccc2-3)CC1", "note": "[Oclacitinib (maleate)]", "PARP1 L713F-nLuc/akaLuc ratio": 0.749}
{"smiles": "O=c1ccc2ccc(O)c(O)c2o1", "note": "[Daphnetin]", "PARP1 L713F-nLuc/akaLuc ratio": 1.38}
{"smiles": "CC(C)c1cccc(=O)c(O)c1", "note": "[Hinokitiol]", "PARP1 L713F-nLuc/akaLuc ratio": 0.993}
{"smiles": "CN1CC[C@@H](NC(=O)Nc2ccc(C#N)cc2)C[C@@H]1c1nc2ccccc2[nH]1", "PARP1 L713F-nLuc/akaLuc ratio": 0.89}
{"smiles": "CCCCCCCc1ccc(CCc2cccc(O)c2C(=O)O)cc1", "PARP1 L713F-nLuc/akaLuc ratio": 0.768}
{"smiles": "CC[C@]1(O)C[C@H]2CN(CCc3c([nH]c4ccccc34)[C@@](C(=O)OC)(c3cc4c(cc3OC)N(C=O)[C@H]3[C@@](O)(C(=O)OC)[C@H](OC(C)=O)[C@]5(CC)C=CCN6CC[C@]43[C@@H]65)C2)C1", "note": "[Vincristine sulfate]", "PARP1 L713F-nLuc/akaLuc ratio": 0.783}
{"smiles": "CC(C)(O)CC(=O)NCCn1ccc2ncnc(Nc3ccc(Oc4cccc(C(F)(F)F)c4)c(Cl)c3)c21", "PARP1 L713F-nLuc/akaLuc ratio": 0.662}
{"smiles": "CCNC(=O)CCC/C=C\\C[C@@H]1[C@@H](/C=C/[C@@H](O)CCc2ccccc2)[C@H](O)C[C@@H]1O", "note": "[Bimatoprost]", "PARP1 L713F-nLuc/akaLuc ratio": 0.942}
